Screen size: about 5,500 compounds; about 2,000 (36%) were called active. Not shown: some 18% with an inconclusive outcome. No stated cut-off is given here; in the data, active means normalized growth mostly below about 0.91 (no sharp cut-off); inconclusive means no clear call, values can overlap the other calls; inactive means mostly above about 0.92. This is one part of the list.
Assay: chemical genetic growth profiling, strain panel (AID 1159580);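 further: tested at 20 µM; growth read once vehicle control cultures reached saturation at 30 °C; 1 = growth at the plate median or of vehicle wells; lower values mean less growth of the strain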
Conditions: growth OD

Measured: normalized growth

NC(N)=NC(N)=Nc1ccccc1C(F)(F)F
inactive: S. cerevisiae deletion strains, locus YAL013W, strain DEP1, hits give low values 0.987 | S. cerevisiae deletion strains, locus YBR229C, strain ROT2, hits give low values 0.982 | S. cerevisiae deletion strains, locus YCL061C, strain MRC1, hits give low values 1.01 | S. cerevisiae deletion strains, locus YDL101C, strain DUN1, hits give low values 0.969 | S. cerevisiae deletion strains, locus YDR150W, strain NUM1, hits give low values 0.895 | S. cerevisiae deletion strains, locus YEL061C, strain CIN8, hits give low values 0.993 | S. cerevisiae deletion strains, locus YGR078C, strain PAC10, hits give low values 0.979 | S. cerevisiae deletion strains, locus YHR030C, strain SLT2, hits give low values 0.935 | S. cerevisiae deletion strains, locus YHR087W, strain rtc3, hits give low values 0.966 | S. cerevisiae deletion strains, locus YJR043C, strain POL32, hits give low values 0.998 | S. cerevisiae deletion strains, locus YJR075W, strain HOC1, hits give low values 1.01 | S. cerevisiae deletion strains, locus YKL190W, strain CNB1, hits give low values 0.997 | S. cerevisiae deletion strains, locus YLR039C, strain RIC1, hits give low values 0.989 | S. cerevisiae deletion strains, locus YLR058C, strain SHM2 (second series), hits give low values 0.982 | S. cerevisiae deletion strains, locus YLR085C, strain ARP6, hits give low values 1.01 | S. cerevisiae deletion strains, locus YLR262C, strain YPT6, hits give low values 0.997 | S. cerevisiae deletion strains, locus YML094W, strain GIM5, hits give low values 0.923 | S. cerevisiae deletion strains, locus YMR219W, strain ESC1, hits give low values 0.987 | S. cerevisiae deletion strains, locus YMR263W, strain SAP30, hits give low values 1.06 | S. cerevisiae deletion strains, locus YNL128W, strain TEP1, hits give low values 0.984 | S. cerevisiae deletion strains, locus YNL153C, strain GIM3, hits give low values 1.02 | S. cerevisiae deletion strains, locus YNL298W, strain CLA4 (second series), hits give low values 0.938 | S. cerevisiae deletion strains, locus YNL322C, strain KRE1, hits give low values 0.993 | S. cerevisiae deletion strains, locus YNR030W, strain Alg12, hits give low values 0.983 | S. cerevisiae deletion strains, locus YPL055C, strain LGE1, hits give low values 0.962 | S. cerevisiae deletion strains, locus YPR135W, strain CTF4, hits give low values 0.922 | S. cerevisiae strains, strain wild type, hits give low values 0.986

From PubChem BioAssay AID1159580 (chemical genetic matrix, 2015)
